Results on 26 compounds are retold here after PubChem BioAssay (Tox21).

Assay [1] is described as follows: qHTS assay to identify small molecule antagonists of the thyroid receptor (TR) signaling pathway - cell viability counter screen (AID 743064). Also: nearly all actives have a fitted effect of over 50% in size. Also: potency is read from the fitted curve at half-maximal effect. Put shortly:
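Plate GH3.TRE-Luc cells; incubate 4 h at 37 °C; add compound, then T3 to 1 nM final; incubate 23.5 h; add CellTiter-Fluor; incubate 30 min at 37 °C, 5% CO2; read fluorescence.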
A general note: qHTS replaces the single test concentration by a dilution series.

Assay [2] has as its system thyroid hormone receptor (rat, GH3 cells). Put plainly: qHTS assay to identify small molecule agonists of the thyroid receptor (TR) signaling pathway (AID 743066; calls by dose curve).
Assay [3] is described as follows: qHTS assay to identify small molecule antagonists of the estrogen receptor alpha (ER-alpha) signaling pathway - cell viability counter screen (AID 743074; calls by dose curve; also: nearly all actives have a fitted effect of over 45% in size).
Assay [4] has as its target Estrogen receptor (Homo sapiens) (UniProt P03372). Put plainly: qHTS assay to identify small molecule agonists of the estrogen receptor alpha (ER-alpha) signaling pathway (AID 743075; calls by dose curve).
For assay [5] the target is unchanged. Put plainly: qHTS assay to identify small molecule agonists of the estrogen receptor alpha (ER-alpha) signaling pathway using the BG1 cell line (AID 743079). Also: nearly all actives have a fitted effect of over 20% in size. Also: potency is read from the fitted curve at half-maximal effect.
Assay [6] is described as follows: qHTS assay to identify small molecule antagonists of the estrogen receptor alpha (ER-alpha) signaling pathway using the BG1 cell line (AID 743080; calls by dose curve; also: series mostly up to about 70 µM; nearly all actives have a fitted effect of over 25% in size). Put shortly: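 Antagonist mode: compounds in DMSO were pinned onto BG1-Luc-4E2 cells alongside 17beta-estradiol agonist, incubated 21.5 h, and ERE-driven luciferase measured with ONE-Glo. Cytotoxicity was multiplexed using CellTiter-Fluor fluorescence.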

The nature of assay [7]: qHTS assay to identify small molecule antagonists of the estrogen receptor alpha (ER-alpha) signaling pathway using the BG1 cell line - cell viability counter screen (AID 743081).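 Also: compound given together with 17beta-estradiol as the ER stimulus; nearly all actives have a fitted effect of over 45% in size.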 Also: potency is read from the fitted curve at half-maximal effect. As to activity change, negative = cytotoxicity: series mostly up to about 70 µM.
Assay [8] in a line: qHTS assay to identify small molecule antagonists of the thyroid receptor (TR) signaling pathway (AID 743065). Also: nearly all actives have a fitted effect of over 55% in size. Also: potency is read from the fitted curve at half-maximal effect. A digest of the protocol: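 GH3.TRE-Luc rat pituitary cells carrying two TR response elements driving luciferase were plated for 4 h, given compound plus 1 nM T3 (final), and incubated 23.5 h at 37 C. ONE-Glo luminescence measured reporter inhibition; CellTiter-Fluor fluorescence tracked cytotoxicity.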

In a further assay the target is Aromatase (Homo sapiens) (UniProt P11511). The assay is described as follows: qHTS assay to identify aromatase inhibitors (AID 743083). Also: nearly all actives have a fitted effect of over 55% in size. Also: potency is read from the fitted curve at half-maximal effect.
Aromatase (Homo sapiens), sequence (P11511 whole entry, looked up): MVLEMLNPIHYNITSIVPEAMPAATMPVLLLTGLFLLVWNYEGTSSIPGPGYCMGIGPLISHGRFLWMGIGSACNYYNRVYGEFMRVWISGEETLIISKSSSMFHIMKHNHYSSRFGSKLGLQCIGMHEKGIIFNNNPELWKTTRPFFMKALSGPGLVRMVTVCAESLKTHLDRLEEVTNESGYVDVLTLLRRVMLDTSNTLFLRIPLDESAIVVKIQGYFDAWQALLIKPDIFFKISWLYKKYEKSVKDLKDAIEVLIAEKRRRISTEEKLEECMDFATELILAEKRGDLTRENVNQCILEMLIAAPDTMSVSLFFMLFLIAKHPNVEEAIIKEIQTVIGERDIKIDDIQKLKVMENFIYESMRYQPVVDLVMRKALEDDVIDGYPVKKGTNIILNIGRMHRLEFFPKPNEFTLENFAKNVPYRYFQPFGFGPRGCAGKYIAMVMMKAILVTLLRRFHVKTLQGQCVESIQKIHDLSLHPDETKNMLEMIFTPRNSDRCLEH
Assay [9] concerns the target Estrogen receptor (Homo sapiens) (UniProt P03372). The assay is described as follows: qHTS assay to identify small molecule antagonists of the estrogen receptor alpha (ER-alpha) signaling pathway (AID 743069; active = well fitted curve in the direction sought with a large enough effect in the signal ratio in the repeat runs, not every such curve was filed as active; the % refers to the signal ratio). A digest of the protocol: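 HEK293 cells stably carrying an ER-alpha-UAS-bla beta-lactamase reporter were pre-cultured overnight in 2% charcoal-stripped FBS medium. Test compounds in DMSO were added together with 17beta-estradiol for 18 hr at 37C. Read-out was fluorescence after 2 hr with LiveBLAzer B/G FRET substrate at room temperature.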

Records with an inconclusive call do not appear. More than one record can exist for a structure, and the calls need not agree. Values without a mark were called inactive. Active and inactive are the calls of the source. Unless noted, calls follow the shape of the dose curve; as a rule, active = well fitted curve in the direction sought with a large enough effect in the repeat runs; inconclusive = weak or mixed curves; inactive = no such curve, though single readings can be large; an effect the other way counts as inactive or inconclusive.
% is scaled to controls: 0 for no effect and ±100 for the full control effect.

Estrogen receptor (Homo sapiens), sequence (P03372 whole entry, looked up): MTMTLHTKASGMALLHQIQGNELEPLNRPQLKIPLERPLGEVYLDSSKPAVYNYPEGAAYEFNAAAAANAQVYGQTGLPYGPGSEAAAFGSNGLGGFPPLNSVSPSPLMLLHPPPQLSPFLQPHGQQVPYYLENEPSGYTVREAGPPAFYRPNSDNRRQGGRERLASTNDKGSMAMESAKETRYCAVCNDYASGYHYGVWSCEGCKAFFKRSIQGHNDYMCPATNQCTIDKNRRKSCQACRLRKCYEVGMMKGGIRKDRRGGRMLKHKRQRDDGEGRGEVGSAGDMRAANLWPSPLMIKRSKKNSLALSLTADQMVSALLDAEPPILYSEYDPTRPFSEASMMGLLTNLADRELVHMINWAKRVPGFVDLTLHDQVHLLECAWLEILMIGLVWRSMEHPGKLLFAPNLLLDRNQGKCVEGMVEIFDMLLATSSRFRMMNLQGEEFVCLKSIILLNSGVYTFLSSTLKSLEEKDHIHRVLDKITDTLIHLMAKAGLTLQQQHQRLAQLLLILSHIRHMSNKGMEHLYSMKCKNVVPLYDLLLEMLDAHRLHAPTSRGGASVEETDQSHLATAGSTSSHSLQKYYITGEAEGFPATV

Regarding `COc1cc(CNC(=O)CCCC/C=C/C(C)C)ccc1O`, the Potency entry in assay [1], in assay [4], in [5], in assay [6] and in [7] was “inactive” in each case. Moreover, the result in assay [2] and in [3] was inactive.

For `O=C(O)COCC(=O)O`, the Potency result (in [1]; in assay [8]; in [7]; with Aromatase (Homo sapiens)) was “inactive” each time. For the same compound, the result in [2] was inactive.

As to `FC(F)(Cl)C(F)(Cl)Cl`, the Potency entry in assay [1], in [9], in assay [4], in [5], in assay [6] and in assay [7] was “inactive” each time. The Potency entry with Aromatase (Homo sapiens) is “inactive”. Further, the result in assay [2] was inactive.

On to `CC1(COc2ccc(CC3SC(=O)NC3=O)cc2)CCCCC1` (centres undefined), for which the values for the Potency in [1] and in [8] were 23.7 µM (active) and 11.9 µM (active), respectively. The Potency result in [4], in [6] and in assay [7] was “inactive” each time.

As for `Cc1ccc(NC(=O)c2ccc(CN3CCN(C)CC3)cc2)cc1Nc1nccc(-c2cccnc2)n1`, the results for the Potency in assay [1] and in [8] were 21.1 µM (active) and 26.6 µM (active), respectively. The result in assay [3] was inactive. Moreover, the Potency entry in [4] and in [5] was “inactive” throughout.

As to `Oc1ccc(CCNCCCCCCNCCc2ccccc2)cc1O`, the Potency in [1] is 29.8 µM (active); in [8], 26.6 µM (active). Moreover, the Potency entry (in [4]; in assay [5]; in the assay with Aromatase (Homo sapiens)) was “inactive” in each case.

On to `CCOC(C)OCC`, for which the Potency entry (in assay [1]; in [7]; with Aromatase (Homo sapiens)) was “inactive” throughout. Besides, in assay [3], the result was inactive.

Turning to `Nc1ncnc2c1ncn2[C@@H]1O[C@H](CO)[C@@H](O)[C@H]1O`, the Potency entry in [1], in [9], in assay [4], in assay [5], in assay [6] and in assay [7] was “inactive” in each case. The Potency result with Aromatase (Homo sapiens) is “inactive”. Besides, in [3], the call was inactive.

With `Nc1ccc(F)cc1F`, the Potency result (in [1]; in assay [9]; in assay [4]; in assay [5]; in assay [7]; in the assay with Aromatase (Homo sapiens)) was “inactive” throughout. In addition, in [3], the outcome was inactive.

Take `N#C[C@@H]1CC(F)(F)CN1C(=O)CNC1CC2CCC(C1)N2c1ncccn1` (some centres undefined): the Potency result (in assay [1]; in [4]; in assay [5]; in assay [7]; with Aromatase (Homo sapiens)) was “inactive” throughout. In addition, the call in assay [3] was inactive.

As to `C(/C=C/C=C/Nc1ccccc1)=Nc1ccccc1`, the Potency result in assay [1], in assay [9], in assay [4], in [5], in assay [6] and in assay [7] was “inactive” in each case. Moreover, the Potency entry with Aromatase (Homo sapiens) was “inactive”. Moreover, the compound was classed as inactive in assay [3].

For `O=S(=O)(O)c1cc(Cl)c(Cl)cc1Cl`, the Potency entry in assay [1], in assay [9], in assay [4], in [5], in [6] and in assay [7] was “inactive” in each case. Also, the Potency result with Aromatase (Homo sapiens) was “inactive”. Besides, the call in assay [3] was inactive.

For the compound `CC1=CC(=C(c2ccc(N)cc2)c2ccc(N)cc2)C=CC1=N`, the Potency in assay [1] is 13.3 µM (active); in assay [7] it was 11.9 µM (active); with Aromatase (Homo sapiens), 8.41 µM (active). The activation was -3.23% [at 8.08 µM] in assay [2] and 1.34% [at 8.47 µM] in assay [5]. In addition, the Potency entry in [4] was “inactive”. Also, the activity change, negative = inhibition in [6] is -25% [at 8.47 µM]. The activity change, negative = cytotoxicity in [7] is -20.8% [at 8.47 µM].

For `CC(C(=O)O)c1ccc2c(c1)Cc1cccnc1O2` (centres undefined), the Potency result (in [1]; in assay [7]; with Aromatase (Homo sapiens)) was “inactive” throughout. In addition, the outcome in [2] and in [3] was inactive.

As for `Nc1cccc2c(=O)[nH][nH]c(=O)c12`, the Potency entry (in [1]; in assay [4]; in assay [5]; in assay [7]; with Aromatase (Homo sapiens)) was “inactive” in each case. Moreover, the compound was classed as inactive in assay [2] and in assay [3].

For the compound `CC(=O)CC/C=C(\C)CC/C=C(\C)CC/C=C(\C)CCC=C(C)C`, the Potency result (in assay [1]; in assay [7]; in the assay with Aromatase (Homo sapiens)) was “inactive” throughout. The result in [2] and in [3] was inactive.

Regarding `O=C1c2ccccc2C(=O)C1c1ccc2ccccc2n1`, the Potency entry (in [1]; in [4]; with Aromatase (Homo sapiens)) was “inactive” each time. The compound was classed as inactive in assay [2] and in [3].

Regarding `CO[C@@H]1COCC[C@@H]1N[C@@H]1CC[C@@](C(=O)N2CCc3ncc(C(F)(F)F)cc3C2)(C(C)C)C1`, the Potency entry (in assay [1]; in [7]; with Aromatase (Homo sapiens)) was “inactive” in each case. For the same compound, in [3], the compound was classed as inactive.

Consider `CO[C@@H]1[C@@H](O[C@@H]2O[C@H](C)[C@@H](O[C@H]3C[C@@](C)(O)[C@@H](O)[C@H](C)O3)[C@H](N(C)C)[C@H]2O)[C@@H](CC=O)C[C@@H](C)[C@@H](O[C@@H]2CC[C@H](N(C)C)[C@@H](C)O2)/C=C/C=C/C[C@@H](C)OC(=O)C[C@H]1OC(C)=O`, for which, in assay [1], the Potency was 26.6 µM (active). Besides, the Potency result (in assay [9]; in assay [4]; in assay [5]; in assay [6]; with Aromatase (Homo sapiens)) was “inactive” in each case.

In the case of `CCc1ccc(C(=O)C(C)CN2CCCCC2)cc1` (centres undefined), the Potency entry (in assay [1]; in assay [7]; with Aromatase (Homo sapiens)) was “inactive” each time. Further, the result in assay [2] and in assay [3] was inactive.

Regarding `CC(=O)Nc1ccn(C2COC(COC(=O)c3ccccc3)O2)c(=O)n1` (centres undefined), the Potency entry in assay [1] and in assay [7] was “inactive” in each case. The call in [2] was inactive.

Regarding `CC(C)C/C=C(\C=O)c1ccccc1`, the Potency entry (in assay [8]; in [9]; in assay [4]; in assay [7]; in the assay with Aromatase (Homo sapiens)) was “inactive” in each case. Also, the result in assay [2] and in [3] was inactive. Also, the Potency in [5] is 61.1 µM (active).

For the compound `O=C(O)c1ccccc1[N+](=O)[O-]`, the Potency entry (in assay [1]; in assay [7]; with Aromatase (Homo sapiens)) was “inactive” each time. The result in assay [2] and in assay [3] was inactive.

Take `[O-][n+]1ccc(Cl)cc1`: the Potency result in assay [1] and in assay [7] was “inactive” in each case. The compound was classed as inactive in [2] and in [3].

Regarding `CC(O)CN` (centres undefined), the Potency result in [1], in [9], in assay [4], in assay [5], in assay [6] and in [7] was “inactive” throughout. Further, the Potency result with Aromatase (Homo sapiens) was “inactive”. Further, in assay [3], the result was inactive.

On to `CC(C)Cc1nccs1`, for which the Potency result (in assay [1]; in [7]; with Aromatase (Homo sapiens)) was “inactive” throughout. In addition, the outcome in assay [2] and in assay [3] was inactive.
